Reference: PubChem BioAssay (NCATS)
Where “and” joins values, the source holds several entries; their conditions need not be identical. Equal entries are not always repeated. A number with no mark means an inactive call. Results filed as inconclusive are left out. More than one record can exist for a structure, and the calls need not agree. Calls of active or inactive are those of the source. Unless noted, calls follow the shape of the dose curve; as a rule, active = well fitted curve in the direction sought with a large enough effect; inconclusive = small, poorly fitted or top-dose-only effect, or another doubt; inactive = no such curve, though single readings can be large; an effect the other way counts as inactive or inconclusive.

Columns and labels:
[1] = Cell Viability - BJ (AID 421; calls by dose curve;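 also: potency is read from the fitted curve at half-maximal effect; cells exposed to compound for 40 hours at 37 °C before readout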); settings: BJ fibroblast viability, qHTS
Procedure, shortened: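 Cytotoxicity as drop in intracellular ATP (CellTiter-Glo, 20 min RT) after 40 hr compound exposure of BJ fibroblasts at 37 °C. Titrations scaled between DMSO and 100 uM tamoxifen, Hill-fitted for AC50.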

[2] = Cell Viability - MRC5 (AID 434; calls by dose curve;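 also: potency is read from the fitted curve at half-maximal effect; potency reflects cytotoxicity seen as loss of intracellular ATP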); settings: MRC5 lung fibroblast viability, qHTS
Procedure, shortened: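 MRC5 normal human lung fibroblasts (1500/well) were treated with compounds for 40 hr at 37 °C in complete medium, and viable cells were measured as intracellular ATP by CellTiter-Glo luminescence. AC50 came from Hill fits, normalized to DMSO and 100 uM tamoxifen.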

[3] = Cell Viability - NIH 3T3 (AID 541); settings: NIH 3T3 cell viability, qHTS; activity change, negative = cytotoxicity: at 92.2 µM (top of the series);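 also: plate controls were DMSO alone for no effect and tamoxifen positive control for full effect; nearly all actives have a fitted effect of over 25% in size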
Procedure, shortened: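 Mouse NIH 3T3 fibroblasts, 1000 cells/well, rested 5 hr at 37 °C, then exposed to compound for 40 hr at 37 °C in complete medium. Viability read as intracellular ATP by CellTiter-Glo luminescence; AC50 from Hill-equation fits of concentration-response data.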

[4] = Cell Viability - Mesenchymal (AID 546);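 also: cells exposed to compound for 40 hours before reading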
Procedure, shortened: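 Normal human renal glomerulus-derived kidney mesenchymal cells, 1000 per well in complete medium, were treated with compounds for 40 hr at 37 °C. Viability was read as intracellular ATP by CellTiter-Glo luminescence; AC50 values came from Hill-equation fits of qHTS concentration-response data.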

[5] = Cellular Toxicity (caspase-3) Jurkat (AID 655); settings: Jurkat caspase-3 activation, luminescence, DMSO = 0%, tamoxifen = 100%; at 92.2 µM (top of the series);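 also: cells exposed to compound for 16 h at 37 °C before reading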
Procedure, shortened: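 Caspase 3/7 activation is scored as increased luminescence in Jurkat cells cultured with compound for 16 hours in complete medium. AC50 values come from Hill fits of qHTS concentration-response data normalized to DMSO and 100 uM tamoxifen controls.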

[6] = Cellular Toxicity (caspase-3) SHSY5Y (AID 657)
Procedure, shortened: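 Cells plated and incubated 5 h at 37 °C, dosed over a concentration range, incubated 16 h, then given Caspase-Glo 3/7 reagent for 1 h at room temperature before luminescence reading. Staurosporine (10 uM) defined full stimulation.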

[7] = Cellular Toxicity (caspase-3) SK-N-SH (AID 661);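 also: 0% = DMSO basal and 100% = 10 µM staurosporine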
Procedure, shortened: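 Human SK-N-SH neuroblastoma cells, 1500/well, were exposed to compounds for 16 hours at 37 °C. Caspase-Glo 3/7 luminescence was normalized to DMSO (basal) and 10 uM staurosporine (100%), and AC50 came from a Hill fit.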

[8] = MultiTox-Fluor Cytotoxicity Assay - LYMP1-003 - Dead Cells (AID 961); also: nearly all actives have a fitted effect of over 70% in size; also: potency is read from the fitted curve at half-maximal effect
Procedure, shortened: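 Dead-cell protease release, detected as bis-AAF-R110 fluorescence at 485/520 nm, was measured in LYMP1-003 cells after 16 h compound treatment at 37 C. AC50 values came from Hill-modeled qHTS curves normalized to DMSO (0%) and 15 uM tetraoctylammonium bromide (100%).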

[9] = Cell Viability - LYMP2-003 (AID 965);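 also: cells exposed to compounds for 24 h before reading; nearly all actives have a fitted effect of over 50% in size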; also: potency is read from the fitted curve at half-maximal effect;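 as to activity change, negative = cytotoxicity: 0% = DMSO only and full effect = 92 µM tetraoctylammonium bromide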
Procedure, shortened: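 Acute cytotoxicity is scored as a concentration-dependent drop in intracellular ATP, measured by luciferase luminescence in human lymphoblastoid cells treated for 24 hours at 37 C. AC50 values derive from Hill-equation modelling.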

[10] = Cell Viability - LYMP2-025 (AID 976); also: potency is read from the fitted curve at half-maximal effect;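 as to activity change, negative = cytotoxicity: plate controls were DMSO only for no effect and tetraoctylammonium bromide control for full effect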
Procedure, shortened: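 Human lymphoblastoid LYMP2-025 cells, 2500/well, exposed 24 h at 37 C in complete medium in 1536-well qHTS. Viability as cellular ATP by CellTiter-Glo luminescence; AC50 from Hill fits of concentration-response data.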

[11] = Cell Viability - LYMP2-007 (AID 979);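 also: cells exposed to compound for 24 h before reading; nearly all actives have a fitted effect of over 60% in size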; also: potency is read from the fitted curve at half-maximal effect;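 as to activity change, negative = cytotoxicity: 0% = DMSO only and the negative end = 92 µM tetraoctylammonium bromide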
Procedure, shortened: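 Human lymphoblastoid LYMP2-007 cells (2500/well) preincubated 5 h at 37 C, then treated 24 h at 37 C in complete medium. Viability by CellTiter-Glo ATP luminescence after 30 min at room temperature; AC50 from Hill fits.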

[12] = biological target: Retinoic acid receptor RXR-alpha (Homo sapiens) (UniProt P19793); experiment: qHTS assay for small molecule antagonists of retinoid X receptor alpha signaling (AID 588546; active = well fitted inhibition curve with a large enough effect in the signal ratio, with a control signal flat, not every such curve was filed as active; the % refers to the signal ratio;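 also: cells stimulated with 9-cis-retinoic acid as agonist; % is scaled to controls: 0 for no effect and ±100 for the full control effect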); settings: HEK293T RXRa-UAS-bla, beta-lactamase ratio, antagonist mode
Procedure, shortened: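 Beta-lactamase reporter inhibition, read as CCF4 fluorescence ratio (ex 405, em 460/530 nm) after 2 h at RT. HEK293T UAS-bla cells, 2500/well, were stimulated with 9-cis-RA at 500 or 100 nM final alongside test compound for 18 h at 37 C.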

[13] = qHTS assay for small molecule activators of the nuclear factor-kappa B (NF-kB) signaling pathway (AID 651749; active = well fitted activation curve with a large enough effect in the signal ratio; the % refers to the signal ratio; also: % of control where 0% means no effect); settings: NF-kB-bla ME-180 cells, beta-lactamase FRET ratio, 16 h; activation: active compounds read high
Procedure, shortened: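 Screening used 2,000 ME-180 reporter cells per well exposed to pinned compound (23 nL) or DMSO; after 16 hr at 37C, beta-lactamase expression under NF-kB control was assessed through FRET.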

[14] = qHTS assay for environmental chemicals that activate the Aryl hydrocarbon Receptor (AhR) signaling pathway (AID 651777); settings: 1A2-DRE human hepatoma cells, luciferase, 24 h; activation: active compounds read high; also: nearly all actives have a fitted effect of over 15% in size; also: potency is read from the fitted curve at half-maximal effect; as to activation: % of control where 0% means no effect
Procedure, shortened: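 Quantitative HTS in stably transfected human liver-derived cells whose luciferase gene sits downstream of the CYP1A2 promoter and dioxin response element. After 24 hr exposure at 37 C, One-Glo luminescence was measured.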

[15] = qHTS assay for small molecule agonists of the antioxidant response element (ARE) signaling pathway measured by Nrf2-dependant transcriptional activity (AID 720636; active = well fitted curve in the direction sought with a large enough effect in the repeat runs; an effect the other way counts as inactive or inconclusive; also: % of control where 0% means no effect)
Procedure, shortened: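 Quantitative HTS format in HepG2 cells stably expressing an ARE-luciferase reporter; 16 hr compound treatment at 37 C, luciferase signal detected with ONE-Glo.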

[16] = qHTS assay for cell viability of the p53RE-bla HCT-116 cell line (AID 743292); also: % is scaled to controls: 0 for no effect and ±100 for the full control effect; nearly all actives have a fitted effect of over 55% in size
Procedure, shortened: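 Viability of compound-treated p53RE-bla HCT-116 cells is taken from ATP-dependent luciferase luminescence. Treatment lasts 16 h at 37 C after a 5 h settling period; detection follows 30 min at room temperature.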

[17] = biological target: Cytochrome P450 2D6 (Homo sapiens) (UniProt P10635); experiment: qHTS Assay for Inhibitors and Substrates of Cytochrome P450 2D6 (AID 891); also: nearly all actives have a fitted effect of over 60% in size; also: potency is read from the fitted curve at half-maximal effect
Procedure, shortened: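 Human CYP2D6 (5 nM) with 30 uM Luciferin-ME EGE (at Km) in 100 mM KPO4, compound preincubated 10 min, then NADPH regeneration system for 60 min at room temperature. Luciferin read by luminescence; normalized to 1.43 uM quinidine.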

[18] = qHTS for differential inhibitors of proliferation of Plasmodium falciparum line 7G8 (AID 1815);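 also: potency is read from the fitted curve at half-maximal effect; parasite growth measured after three days of incubation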
[19] = qHTS for differential inhibitors of proliferation of Plasmodium falciparum line D10 (AID 1877);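 also: parasites grown with compound for 72 h before DNA staining; plate controls were vehicle wells for no effect and reference inhibitor wells for full effect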
[20] = qHTS for differential inhibitors of proliferation of Plasmodium falciparum line W2 (AID 1883); settings: Potency: Plasmodium falciparum W2 proliferation inhibition;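 also: potency is read from the fitted curve at half-maximal effect; parasites grown with compound for 72 h before lysis and staining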

Chain of Retinoic acid receptor RXR-alpha (Homo sapiens) (P19793 whole entry, looked up): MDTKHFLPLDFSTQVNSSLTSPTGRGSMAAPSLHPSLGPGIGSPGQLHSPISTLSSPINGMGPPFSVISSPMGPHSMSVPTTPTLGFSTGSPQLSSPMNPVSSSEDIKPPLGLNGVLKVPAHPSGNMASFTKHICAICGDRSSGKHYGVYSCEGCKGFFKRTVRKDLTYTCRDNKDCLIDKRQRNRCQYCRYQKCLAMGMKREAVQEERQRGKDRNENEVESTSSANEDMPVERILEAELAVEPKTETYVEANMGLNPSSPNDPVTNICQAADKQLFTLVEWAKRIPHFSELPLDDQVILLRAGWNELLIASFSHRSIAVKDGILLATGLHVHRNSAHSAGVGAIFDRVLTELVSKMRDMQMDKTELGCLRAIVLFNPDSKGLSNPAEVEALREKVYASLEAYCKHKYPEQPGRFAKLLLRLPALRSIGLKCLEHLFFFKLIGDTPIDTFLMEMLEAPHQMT
Chain of Cytochrome P450 2D6 (Homo sapiens) (P10635 whole entry, looked up): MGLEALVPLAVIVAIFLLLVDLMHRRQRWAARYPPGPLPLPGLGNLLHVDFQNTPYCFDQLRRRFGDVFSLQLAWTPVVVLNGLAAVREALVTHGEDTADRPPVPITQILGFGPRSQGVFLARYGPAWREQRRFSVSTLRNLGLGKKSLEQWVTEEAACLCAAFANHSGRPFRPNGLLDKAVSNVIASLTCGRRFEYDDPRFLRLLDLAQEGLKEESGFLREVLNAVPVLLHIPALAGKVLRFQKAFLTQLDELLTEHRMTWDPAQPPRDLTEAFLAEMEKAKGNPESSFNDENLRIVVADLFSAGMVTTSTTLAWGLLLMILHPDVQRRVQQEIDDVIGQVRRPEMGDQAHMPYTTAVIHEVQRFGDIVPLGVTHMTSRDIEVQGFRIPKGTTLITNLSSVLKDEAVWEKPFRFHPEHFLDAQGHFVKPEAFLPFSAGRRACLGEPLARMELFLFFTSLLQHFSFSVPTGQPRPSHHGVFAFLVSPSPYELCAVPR

C=CCc1ccc(OC)cc1
Potency [1]: > 92 µM | Potency [2]: > 92 µM | activity change, negative = cytotoxicity [3]: 3.06% | outcome [4]: inactive | caspase-3 activation [5]: 0.324% | outcome [6]: inactive | outcome [7]: inactive | Potency [8]: inactive | Potency [9]: inactive | Potency [10]: inactive | Potency [11]: inactive | max response [12]: 6.28% | activation [13]: -0.38% | activation [14]: 0.798% | outcome [15]: inactive | Potency [16]: inactive

CCOCN(C(=O)CCl)c1c(C)cccc1CC
Potency [1]: 22.8 µM (active) | activity change, negative = cytotoxicity [3]: -155% (active) | outcome [4]: inactive | outcome [6]: inactive | outcome [7]: inactive | Potency [9]: 50.1 µM (active) | Potency [11]: 50.1 µM (active) | activation [13]: -2.07% and -2.02% | activation [14]: -0.995% and 0.961% | Potency [16]: inactive

ClC(Cl)=C(c1ccc(Cl)cc1)c1ccc(Cl)cc1
Potency [1]: > 92 µM | Potency [2]: > 92 µM | activity change, negative = cytotoxicity [3]: 7.39% and -2.45% | outcome [4]: inactive | caspase-3 activation [5]: 0.557% and 1.81% | outcome [6]: inactive | outcome [7]: inactive | Potency [8]: inactive | Potency [9]: inactive | Potency [10]: inactive | Potency [11]: inactive | max response [12]: -7.07% and 0.666% | activation [13]: 0.128% and -1.11% and 0.0255% | activation [14]: 0.0823% and 0.597% and 0.112% | outcome [15]: inactive | Potency [16]: inactive

COP(=S)(OC)Oc1ccc([N+](=O)[O-])cc1
Potency [1]: > 92 µM | Potency [2]: > 92 µM | activity change, negative = cytotoxicity [3]: -18.8% | outcome [4]: inactive | caspase-3 activation [5]: 4.38% | outcome [6]: inactive | outcome [7]: inactive | Potency [8]: inactive | Potency [9]: inactive | Potency [10]: inactive | Potency [11]: inactive | max response [12]: -10.1% and -10.7% | activation [13]: -0.601% | activation [14]: 0.87% and 0.313% | outcome [15]: inactive | Potency [16]: inactive

c1ccc(N2CCC3(CCNCC3)CC2)nc1
Potency [17]: 1.26 µM (active)

ClC1=C(Cl)C2(Cl)C3C(Cl)C=CC3C1(Cl)C2(Cl)Cl (configuration not stated)
Potency [2]: > 92 µM | outcome [4]: inactive | caspase-3 activation [5]: 5.51% | outcome [6]: inactive | outcome [7]: inactive | Potency [8]: 39.8 µM (active) | Potency [9]: 39.8 µM (active) | Potency [10]: inactive | max response [12]: -17.9% | activation [13]: 1.89% | activation [14]: -0.719% | outcome [15]: inactive | Potency [16]: inactive

CN1CCC23CCCC[C@H]2C1Cc1ccc(O)cc13 (some centres not stated)
Potency [18]: 6.31 µM (active) | Potency [19]: inactive | Potency [20]: 1.58 µM (active)

CC(C)CN1CC2(CCN(C(=O)c3ccncc3)CC2)C1
Potency [17]: 3.98 µM (active)

CCc1cccc(CC)c1N(COC)C(=O)CCl
activity change, negative = cytotoxicity [3]: -147% (active) | outcome [4]: inactive | outcome [6]: inactive | outcome [7]: inactive | Potency [8]: inactive | Potency [10]: inactive | max response [12]: -7.04% | activation [13]: -1.33% and -2.4% | activation [14]: -1.54% and -2.21% | Potency [16]: inactive

CCC(CO)NC(=O)[C@@H]1C=C2c3cccc4[nH]cc(c34)C[C@H]2N(C)C1 (some centres not stated)
Potency [18]: 10 µM (active) | Potency [20]: 12.6 µM (active)

CC1Cc2cc3c(cc2C(c2ccc(N)cc2)=NN1)OCO3 (configuration not stated)
Potency [18]: 12.6 µM (active) | Potency [19]: inactive | Potency [20]: 2.24 µM (active)

ClC1=C(Cl)C2(Cl)C3C4CC(C5OC45)C3C1(Cl)C2(Cl)Cl (configuration not stated)
Potency [1]: > 92 µM | Potency [2]: > 92 µM | activity change, negative = cytotoxicity [3]: -20.8% | caspase-3 activation [5]: 28.4% | outcome [6]: inactive | outcome [7]: inactive | Potency [8]: 10 µM (active) | Potency [9]: 25.1 µM (active) | Potency [10]: 50.1 µM (active) | Potency [11]: 31.6 µM (active) | activation [13]: -0.275% | activation [14]: -0.344% | outcome [15]: inactive | Potency [16]: inactive

C/C=C/c1ccc2c(c1)OCO2
Potency [1]: > 92 µM | Potency [2]: > 92 µM | activity change, negative = cytotoxicity [3]: -3.37% | outcome [4]: inactive | caspase-3 activation [5]: 2.64% | outcome [6]: inactive | outcome [7]: inactive | Potency [8]: inactive | Potency [9]: inactive | Potency [10]: inactive | Potency [11]: inactive | max response [12]: -0.653% | activation [13]: -1.42% | outcome [15]: inactive | Potency [16]: inactive

CCN(CC)C(=O)N[C@@H]1C[C@@H]2c3cccc4[nH]cc(c34)C[C@H]2N(C)C1
Potency [18]: 5.62 µM (active) | Potency [20]: 0.891 µM (active)

CNC(=O)O/N=C/C(C)(C)SC
Potency [1]: > 92 µM | Potency [2]: > 92 µM | activity change, negative = cytotoxicity [3]: -9.42% | outcome [4]: inactive | caspase-3 activation [5]: -0.602% | outcome [6]: inactive | outcome [7]: inactive | Potency [8]: inactive | Potency [9]: inactive | Potency [10]: inactive | Potency [11]: inactive | max response [12]: -10.4% and 16.3% and -14.6% | activation [13]: -0.362% and -4.25% and 1.36% | Potency [14]: 39.8 µM (active) | activation [14]: -0.995% and 0.0962% | outcome [15]: inactive | Potency [16]: inactive

CN1CCc2cc3c(cc2[C@@H]1[C@@H]1OC(=O)c2c1ccc1c2OCO1)OCO3
Potency [17]: inactive

CN(C)C(=O)Oc1cc(OC(=O)N(C)C)cc([C@@H](O)CNC(C)(C)C)c1
Potency [17]: 7.94 µM (active)

CN1CCc2cc3c(cc2[C@@H]1O)OCO3
Potency [17]: 7.94 µM (active)

CCC[C@@](C)(COC(N)=O)COC(=O)NC(C)C
Potency [17]: inactive

CC[N@+]1(C)CCC[C@@H](OC(=O)C(O)(c2ccccc2)c2ccccc2)C1
Potency [17]: 5.01 µM (active)

COc1ccc2c(c1OC)C(=O)O[C@H]2[C@H]1c2cc3c(cc2CCN1C)OCO3
Potency [17]: inactive

COc1cc2c(cc1OC)[C@H](C)NCC2
Potency [17]: inactive

C=C[C@H]1CN2CC[C@@H]1C[C@H]2[C@@H](O)c1ccnc2ccccc12
Potency [17]: 3.16 µM (active) and 501 nM (active)
